From the supplement of paper PMC10849652
Targets with a hit are over-represented here; the source holds about 7,900 in all. About 0.6% of all pairs of compound and target were hits. Unmarked numbers belong to inactive results.

What was measured:
Assay in all cases: log2 fold change, soluble protein after heating vs DMSO (PISA); higher = thermal stabilisation; K562 cells, 10 uM, 30 min; active = over 0.2 and 3.5 SD of the protein, either way, in both replicates (recomputed)
[1] = compound: CS(=O)(=O)c1ccc(-c2cnc(N)c(C(=O)Nc3ccccc3)n2)cc1
Summary of the method: (§1)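 Thermal stability values are relative to control samples and come from duplicates. They are expressed as log2 fold changes. For measurement, K562 cells (2×10^6 cells/mL) received 10 μM compound for 30 min, and aliquots were heated for 3 min over 48°C-58°C, pooled, and extracted at 4°C in PBS with 0.5% NP-40. Soluble protein, the supernatant after 21,000xg for 90 min, was quantified by TMTpro 16plex LC-MS/MS with equalised channel sums.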

crizotinib = compound: C[C@@H](Oc1cc(-c2cnn(C3CCNCC3)c2)cnc1N)c1c(Cl)ccc(F)c1Cl [crizotinib]
Summary of the method: as §1

[2] = compound: C[C@@H]1COCCN1C2=NC(=NC(=C2)C3(CC3)S(=O)(=O)C)C4=C5C=CNC5=CC=C4
Summary of the method: as §1

[3] = compound: C[C@H](C1=CC=C(C=C1)C(=O)NC2=C3C=CNC3=NC=C2)N
Summary of the method: as §1

gandotinib = compound: Cc1cc(Nc2cc(CN3CCOCC3)c3nc(C)c(Cc4ccc(Cl)cc4F)n3n2)n[nH]1 [gandotinib]
Summary of the method: as §1

tozasertib = compound: Cc1cc(Nc2cc(N3CCN(C)CC3)nc(Sc3ccc(NC(=O)C4CC4)cc3)n2)n[nH]1 [tozasertib]
Summary of the method: as §1

doramapimod = compound: Cc1ccc(-n2nc(C(C)(C)C)cc2NC(=O)Nc2ccc(OCCN3CCOCC3)c3ccccc23)cc1 [doramapimod]
Summary of the method: as §1

ispinesib = compound: Cc1ccc(C(=O)N(CCCN)[C@@H](c2nc3cc(Cl)ccc3c(=O)n2Cc2ccccc2)C(C)C)cc1 [ispinesib]
Summary of the method: as §1

bafetinib = compound: Cc1ccc(NC(=O)c2ccc(CN3CC[C@H](N(C)C)C3)c(C(F)(F)F)c2)cc1Nc1nccc(-c2cncnc2)n1 [bafetinib]
Summary of the method: as §1

[4] = compound: Cc1cccc(CC(=O)N2CCc3c2ccc(-c2cn(C)c4ncnc(N)c24)c3F)n1
Summary of the method: as §1

nilotinib = compound: Cc1cn(-c2cc(NC(=O)c3ccc(C)c(Nc4nccc(-c5cccnc5)n4)c3)cc(C(F)(F)F)c2)cn1 [nilotinib]
Summary of the method: as §1

[5] = compound: Cc1nc(Nc2n[nH]c3c2CN(C(=O)N[C@H](CN(C)C)c2ccccc2)C3(C)C)c2sccc2n1
Summary of the method: as §1

[6] = compound: Cc1ncc(-c2ccnc(Nc3ccc(S(C)(=O)=O)cc3)n2)n1C(C)C
Summary of the method: as §1

[7] = compound: Cn1cc(-c2ccc3c(c2)CCN3C(=O)Cc2cccc(C(F)(F)F)c2)c2c(N)ncnc21
Summary of the method: as §1

[8] = compound: Cn1cc(-c2ccc3nnc(C(F)(F)c4ccc5ncccc5c4)n3n2)cn1
Summary of the method: as §1

tipifarnib = compound: Cn1cncc1[C@@](N)(c1ccc(Cl)cc1)c1ccc2c(c1)c(-c1cccc(Cl)c1)cc(=O)n2C [tipifarnib]
Summary of the method: as §1

mubritinib = compound: FC(F)(F)c1ccc(/C=C/c2nc(COc3ccc(CCCCn4ccnn4)cc3)co2)cc1 [mubritinib]
Summary of the method: as §1

duvelisib = compound: C[C@H](Nc1ncnc2nc[nH]c12)c1cc2cccc(Cl)c2c(=O)n1-c1ccccc1 [duvelisib]
Summary of the method: as §1

[9] = compound: Cc1cc(SCc2sc(-c3ccc(C(F)(F)F)cc3)nc2C)ccc1OCC(=O)O
Summary of the method: as §1

dasatinib = compound: Cc1nc(Nc2ncc(C(=O)Nc3c(C)cccc3Cl)s2)cc(N2CCN(CCO)CC2)n1 [dasatinib]
Summary of the method: as §1

Chain of UniProt O00567 (O00567 whole entry, looked up): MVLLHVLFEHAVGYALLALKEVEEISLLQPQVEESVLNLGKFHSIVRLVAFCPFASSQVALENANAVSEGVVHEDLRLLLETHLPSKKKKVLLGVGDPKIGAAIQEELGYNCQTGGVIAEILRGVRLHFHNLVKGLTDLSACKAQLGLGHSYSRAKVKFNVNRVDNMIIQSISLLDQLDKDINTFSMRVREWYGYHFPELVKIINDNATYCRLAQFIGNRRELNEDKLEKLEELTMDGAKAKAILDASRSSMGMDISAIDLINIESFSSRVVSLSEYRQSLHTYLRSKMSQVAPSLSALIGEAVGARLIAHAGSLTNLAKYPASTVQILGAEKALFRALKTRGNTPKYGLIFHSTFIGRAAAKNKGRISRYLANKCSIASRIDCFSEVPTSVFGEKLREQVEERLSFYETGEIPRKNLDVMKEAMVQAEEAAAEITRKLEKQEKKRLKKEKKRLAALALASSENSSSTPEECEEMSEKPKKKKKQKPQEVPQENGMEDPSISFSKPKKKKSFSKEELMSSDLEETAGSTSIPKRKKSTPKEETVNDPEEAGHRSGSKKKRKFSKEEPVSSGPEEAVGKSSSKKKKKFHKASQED
Chain of UniProt Q86VX9 (Q86VX9 whole entry, looked up): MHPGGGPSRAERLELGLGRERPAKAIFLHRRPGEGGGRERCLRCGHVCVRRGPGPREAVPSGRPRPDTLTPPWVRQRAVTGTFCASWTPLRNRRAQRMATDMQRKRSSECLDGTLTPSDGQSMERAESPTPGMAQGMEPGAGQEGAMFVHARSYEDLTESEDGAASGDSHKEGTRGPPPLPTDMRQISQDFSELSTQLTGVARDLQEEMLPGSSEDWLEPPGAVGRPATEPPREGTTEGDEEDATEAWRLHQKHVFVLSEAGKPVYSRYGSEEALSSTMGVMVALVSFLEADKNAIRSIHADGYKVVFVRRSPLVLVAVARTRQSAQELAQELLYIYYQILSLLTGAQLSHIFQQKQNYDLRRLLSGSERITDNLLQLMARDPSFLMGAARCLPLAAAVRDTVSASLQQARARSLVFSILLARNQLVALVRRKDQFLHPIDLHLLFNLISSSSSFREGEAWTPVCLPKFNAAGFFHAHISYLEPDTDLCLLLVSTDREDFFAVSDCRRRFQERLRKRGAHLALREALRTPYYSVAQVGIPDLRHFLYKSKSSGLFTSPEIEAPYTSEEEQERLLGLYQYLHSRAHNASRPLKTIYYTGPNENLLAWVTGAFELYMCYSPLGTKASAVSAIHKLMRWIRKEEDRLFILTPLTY
Chain of UniProt O43913 (O43913 whole entry, looked up): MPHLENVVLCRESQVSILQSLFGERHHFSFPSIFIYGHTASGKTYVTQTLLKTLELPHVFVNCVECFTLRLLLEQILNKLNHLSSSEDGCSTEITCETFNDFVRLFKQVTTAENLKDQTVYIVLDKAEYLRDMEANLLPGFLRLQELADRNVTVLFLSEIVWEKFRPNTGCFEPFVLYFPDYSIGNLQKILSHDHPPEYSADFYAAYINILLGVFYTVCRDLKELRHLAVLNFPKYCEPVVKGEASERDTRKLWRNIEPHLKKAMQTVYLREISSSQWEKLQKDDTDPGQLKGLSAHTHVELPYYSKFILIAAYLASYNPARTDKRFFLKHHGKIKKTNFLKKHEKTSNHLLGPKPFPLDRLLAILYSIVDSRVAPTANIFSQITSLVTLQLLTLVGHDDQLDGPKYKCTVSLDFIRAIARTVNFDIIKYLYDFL
Chain of UniProt Q9UK23 (Q9UK23 whole entry, looked up): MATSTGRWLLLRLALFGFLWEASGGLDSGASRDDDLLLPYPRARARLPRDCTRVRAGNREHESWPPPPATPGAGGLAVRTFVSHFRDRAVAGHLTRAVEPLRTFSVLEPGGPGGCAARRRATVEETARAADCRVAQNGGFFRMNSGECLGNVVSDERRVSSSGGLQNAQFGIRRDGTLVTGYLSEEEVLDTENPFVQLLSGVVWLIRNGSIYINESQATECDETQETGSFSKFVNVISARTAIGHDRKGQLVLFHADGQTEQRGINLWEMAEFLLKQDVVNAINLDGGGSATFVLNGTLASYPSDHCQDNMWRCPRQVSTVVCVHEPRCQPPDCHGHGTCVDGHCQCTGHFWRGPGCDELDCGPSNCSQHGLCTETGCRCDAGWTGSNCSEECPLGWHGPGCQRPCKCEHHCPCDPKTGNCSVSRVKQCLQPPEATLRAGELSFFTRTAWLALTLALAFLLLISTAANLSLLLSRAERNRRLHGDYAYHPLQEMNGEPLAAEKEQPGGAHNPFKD
Chain of UniProt P0C024 (P0C024 whole entry, looked up): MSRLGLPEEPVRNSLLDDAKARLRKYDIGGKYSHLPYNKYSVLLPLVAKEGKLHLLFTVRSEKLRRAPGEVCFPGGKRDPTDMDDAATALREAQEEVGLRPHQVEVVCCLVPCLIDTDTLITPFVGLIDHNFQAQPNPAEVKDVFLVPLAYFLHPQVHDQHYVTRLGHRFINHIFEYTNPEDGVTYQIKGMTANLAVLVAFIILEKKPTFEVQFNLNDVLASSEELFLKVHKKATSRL

Target | log2 fold change [1] | log2 fold change (crizotinib) | log2 fold change [2] | log2 fold change [3] | log2 fold change (gandotinib) | log2 fold change (tozasertib) | log2 fold change (doramapimod) | log2 fold change (ispinesib) | log2 fold change (bafetinib) | log2 fold change [4] | log2 fold change (nilotinib) | log2 fold change [5] | log2 fold change [6] | log2 fold change [7] | log2 fold change [8] | log2 fold change (tipifarnib) | log2 fold change (mubritinib) | log2 fold change (duvelisib) | log2 fold change [9] | log2 fold change (dasatinib)
MRPS16 (UniProt Q9Y3D3) | 0.061 | 0.014 | 0.028 | 0.159 | -0.031 | 0.05 | 0.001 | -0.266 | 0.192 | 0.151 | -0.187 | 0.009 | -0.053 | 0.049 | 0.092 | -0.094 | 0.16 | – | – | –
ORC5 (UniProt O43913) | 0.166 | -0.766 (active) | – | 0.008 | -0.226 | -0.007 | -0.104 | -0.152 | 0.01 | 0.027 | 0.133 | -0.001 | -0.114 | 0.067 | 0.044 | 0.031 | 0.045 | 0.074 | 0.135 | -0.231
NAGPA (UniProt Q9UK23) | 0.017 | 0.178 | -0.078 | -0.014 | 0.024 | -0.094 | 0.072 | – | -0.076 | -0.142 | -0.082 | 0 | 0.014 | 0.023 | – | 0.245 | -0.091 | 0.067 | -0.079 | 0.053
MRPS26 (UniProt Q9BYN8) | 0.097 | 0.005 | 0.009 | 0.291 | 0.158 | 0.146 | 0.059 | -0.421 (active) | 0.275 | -0.003 | – | – | – | 0.007 | 0.135 | -0.142 | 0.088 | 0.002 | 0.065 | -0.031
NUDT7 (UniProt P0C024) | 0.03 | 0.004 | 0.248 | – | -0.23 | 0.165 | 0.011 | -0.157 | 0.418 | -0.122 | 0.093 | 0.006 | -0.03 | – | 0.027 | – | – | – | – | –
NOP56 (UniProt O00567) | -0.101 | -0.103 | -0.338 | 0.285 | 0.064 | -0.043 | 0.178 | 0.162 | 0.225 | -0.099 | 0.098 | -0.018 | -0.026 | -0.371 | -0.18 | 0.201 | -0.164 | -0.022 | 0 | 0.204
NCK1 (UniProt P16333) | -0.077 | -0.449 | 0.171 | 0.162 | – | 0.061 | -0.008 | -0.173 | 0.062 | – | -0.069 | -0.421 | 0.046 | -0.086 | -0.044 | 0.008 | -0.058 | -0.135 | 0.076 | -0.138
MON1A (UniProt Q86VX9) | 0.049 | -0.559 (active) | 0.057 | – | 0.116 | -0.111 | 0.045 | -0.153 | -0.011 | -0.112 | -0.163 | -0.056 | 0.138 | – | -0.009 | 0.082 | -0.012 | -0.012 | 0.011 | 0.017
